Screens (PubChem BioAssay)
An excerpt weighted towards active compounds, which were near 2.2% of everything screened.
aSyn rescue – inhibitors of alpha-synuclein toxicity in yeast. Potency, µM (top dose mostly 46.1 µM), usual class: activators. AID 652106. 370,000 compounds, 0.14% hits. Yeast expressing alpha-synuclein, growth rescue, BacTiter-Glo, 24 h; also: nearly all actives have a fitted effect of over 65% in size
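Readout is rescue of growth in alpha-synuclein-expressing yeast, so inhibitors of toxicity appear as activators. Growth after 24 hr at 30 deg C in galactose medium is quantified by luminescence.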
Abeta rescue – compounds reversing amyloid beta toxicity in yeast | yeast expressing A-beta42, growth rescue, OD600, 48 h; response scale: 0% DMSO, 100% iron-clioquinol control | Potency, µM (titrated, usually from 46.1 µM), usual class: activators | 410,000 compounds, 0.063% hits; also: nearly all actives have a fitted effect of over 55% in size
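Yeast A-beta toxicity model in growth medium with pinned compounds, 48 h at 30 C; growth read as absorbance at 600 nm. Normalized to FeCl3/clioquinol equimolar mix (positive) and DMSO (negative).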
TDP-43 yeast inh – rescues yeast growth from TDP-43 toxicity; TDP-43 expressing yeast growth rescue, BacTiter-Glo, 24 h; Potency, µM (series often up to 46.1 µM), actives largely listed as activators; 410,000 compounds, 1.8% hits; also: nearly all actives have a fitted effect of over 50% in size
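In this qHTS, compounds that restore growth of yeast expressing TDP-43 appear as activators. Cells (OD600=0.02, galactose medium, raffinose-pregrown) are incubated with compound 24 hr at 30 deg C and growth is quantified by BacTiter-Glo.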
FUS yeast rescue – rescues growth of FUS-expressing yeast; Potency, µM (series often up to 76.6 µM), usual class: activators; 390,000 compounds, 0.24% hits; S. cerevisiae FUS-expressing, growth rescue, OD600, 24 h; also: nearly all actives have a fitted effect of over 55% in size
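Yeast expressing FUS under galactose induction, OD 0.005 in 2% galactose medium; compounds in a dilution series, 24 h at 30C. Growth rescue by absorbance at 600 nm; CP55940 positive control, DMSO negative.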
Mito fusion act – blocks mitochondrial division or promotes mitochondrial fusion; S. cerevisiae fusion-defective mutant growth rescue, CellTiterGlo 48 h; 320,000 compounds, 0.23% hits; Potency, µM (titrated, usually from 46.1 µM), most hits filed as activators; also: nearly all actives have a fitted effect of over 45% in size
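Compounds are tested for their ability to restore growth of mitochondrial fusion-defective yeast strains at non-permissive 37C in YPEG medium over 48 hours. Viability is quantified by luciferase luminescence.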
Numbers stand for hits; 0 = inactive; ? = inconclusive; - = not tested or not shown; [ ] = another dose, or the depositor's remark. Calls follow the shape of the dose curve; as a rule, active = well fitted curve in the direction sought with a large enough effect; inconclusive = small, poorly fitted or top-dose-only effect, or another doubt; inactive = no such curve, though single readings can be large; an effect the other way counts as inactive or inconclusive.

SMILES	aSyn rescue	Abeta rescue	TDP-43 yeast inh	FUS yeast rescue	Mito fusion act
CCCS(=O)(=O)c1c(S(=O)(=O)CCC)c2cc(C(C)(C)C)ccn2c1C(=O)c1ccccc1	-	0	0	18µM	-
CC(C)N(Cc1nc(-c2ccc(Cl)cc2)no1)C(=O)c1ccc(C(C)(C)C)cc1	-	0	0	0	-
CC(C)(C#N)Nn1cnnc1	0	0	0	16µM	0
CCOc1nc(Nc2ccc(Cl)cc2)nc(OCC)n1	0	0	11µM	0	0
COc1cc(C(=O)OCC(=O)Nc2ccc3c(c2)OC(F)(F)O3)ccc1OCc1c(C)noc1C	0	0	35µM	0	0
Cc1ccc(CCN=c2c([N+](=O)[O-])nn(-c3ccccc3)n2O)cc1	0	0	11µM	0	0
COc1ccc(C(CC(=O)NCc2ccccc2)N2Cc3ccccc3C2=O)cc1 (stereo not drawn)	-	0	0	0	-
Cc1cccc(-c2cc(N)n(-c3ccccc3)n2)c1	0	0	0	0	0
COc1ccc(C(=O)N2CC3(CC(c4cccc(NC(=O)COc5ccc(Cl)cc5)c4)=NO3)C[C@@H]2C(N)=O)cc1 (stereo partly drawn)	0	0	0	35.5µM	0
Fc1ccc(CSc2nnc(-c3cccnc3)o2)cc1	0	0	?	0	0
Oc1ccc(N=Nc2ccc3c(c2)OCCO3)c2cccnc12	20µM	?	?	0	0
CCn1cc(C(=O)NCc2ccco2)c(=O)c2cc(S(=O)(=O)N3CCc4ccccc4C3)ccc21	0	0	0	6.31µM	0
CN(C)c1ccc(/C=C/c2cc[n+](C)c3ccc4ccccc4c23)cc1	0	-	-	-	-
Cc1ccc(-c2nc3cnccn3c2Nc2ccc3c(c2)OCO3)cc1	0	0	?	0	0
CCNc1nc(N2CCCCC2)nc(-n2nnc(C(=O)OCC)c2C)n1	0	0	17.8µM	0	0
CCCS(=O)(=O)c1ncc(Cl)c(C(=O)N(Cc2ccccc2)Cc2ccco2)n1	0	0	15.8µM	0	-
CC(=O)c1ccc(NC(=S)N2CCC(Cc3ccccc3)CC2)cc1	0	?	25µM	0	0
CC(=O)NC1CC2CCCC(C1)N2S(=O)(=O)c1cccc(F)c1 (stereo not drawn)	0	0	0	31.6µM	0
Cc1cc(C=Nc2ccc(/C=C/c3ccnc4ccccc34)cc2)ccc1N(C)C	0	-	-	-	-
O=C(Nc1ccc(Br)cc1F)c1ccc2nc(CCc3ccccc3)oc2c1	-	0	0	0	-
CCN(c1ccccc1)S(=O)(=O)c1ccc(NC(=O)c2nc(SC)ncc2Cl)cc1	-	0	0	?	-
COc1ccccc1NC(=O)CSC1=Nc2ccccc2C2=NC(CCC(=O)NCc3cccs3)C(=O)N12 (stereo not drawn)	-	0	?	0	-
O=Cc1c(Sc2ccccn2)nc2ccccn2c1=O	0	0	0	0	0
COc1ccc(C=CC(=O)c2ccc(OC)c(OC)c2)cc1O	?	0	?	0	-
COc1ccc(-c2nc3ccccc3n2Cc2ccc(C(C)C)cc2)cc1	0	0	22.4µM	0	-
SMILES	aSyn rescue	Abeta rescue	TDP-43 yeast inh	FUS yeast rescue	Mito fusion act
CC(=O)c1ccc(Nc2nc(C)cc(C)n2)cc1	0	0	0	0	0
Cc1c(Cl)cccc1N1C(N)=C(C#N)C(c2cc(CN3CCOCC3)cs2)C2=C1CCCC2=O (stereo not drawn)	-	0	0	0	-
CC[C@@H](C)C(NC(=O)OC(C)(C)C)c1cn([C@@H](Cc2cc3ccccc3[nH]2)C(=O)N2CCN(C(=O)OC(C)(C)C)CC2)nn1 (stereo partly drawn)	0	0	0	14.1µM	0
COc1cc2c(NC3CCN(C)CC3)nc(N3CCCN(C)CC3)nc2cc1OCCCN1CCOCC1	0	-	-	-	-
Cc1cc(OCc2cccc(S(=O)(=O)N3CCOCC3)c2)ccc1Cl	0	0	35.5µM	0	0
COc1ccc2[nH]cc(CCN=C(NC(=O)c3ccccc3C)Nc3nc(C)cc(C)n3)c2c1	0	0	0	0	-
O=C(NCCc1csc(-c2ccc(C(F)(F)F)cc2)n1)c1ccccc1Cl	-	0	?	0	-
Cc1cccnc1NC(=O)Nc1cccs1	0	0	5µM	0	0
S=C(Nc1cccc(Br)c1)OC1CCC12CCC(c1ccccc1)CC2 (stereo not drawn)	-	-	-	0	-
Cc1ccc(CN2CCN(/N=C\C(Br)=C\c3ccccc3)CC2)cc1	0	0	12.6µM	0	?
COc1cc(/C=N/n2c(-c3cc(-c4ccccc4)n[nH]3)n[nH]c2=S)ccc1OCc1ccccc1	-	-	-	0	-
CCOc1cccc(C2C=C(c3ccc4c(c3)OCO4)NC(c3ccccc3Cl)N2)c1O (stereo not drawn)	0	-	-	-	-
CC1CCC(Nc2ncnc3onc(-c4ccc(Cl)cc4)c23)CC1 (stereo not drawn)	0	0	20µM	0	-
CN(CCO)c1ccc2c(c1)Oc1ccccc1CN(Cc1cn(Cc3ccc(F)cc3)nn1)S2(=O)=O	-	-	-	0	-
COCCNC(=O)c1c(N)n(CCC2=CCCCC2)c2nc3ccccc3nc12	0	0	?	39.8µM	0
O=C(N1CCCC1)n1ncc(-c2ccc(-c3ccccc3)cc2)n1	-	-	-	0	-
CCOc1cccc(-c2cc(C(=O)N3N=C(C)CC3(O)C(F)F)c3ccccc3n2)c1 (stereo not drawn)	0	0	17.8µM	0	0
Oc1ccc(C2C[C@H]3CC[C@@H]2C3)cc1O (stereo partly drawn)	0	?	14µM	0	0
O=C(Nc1cccc([N+](=O)[O-])c1)N1CCCc2ccccc21	0	0	11.2µM	0	0
O=C(NCc1ccccc1Cl)c1cccc(C(F)(F)F)c1	0	0	35.5µM	0	0
Cc1cccc(N2CCN(C(=O)c3ccccn3)CC2C)c1 (stereo not drawn)	0	0	-	0	0
CC(C)(C)OC(=O)NCCCC[C@H](NC(=O)c1nc[nH]c1C(=O)NC1CCN(C(=O)OC(C)(C)C)CC1)C(=O)OC(C)(C)C	0	0	0	14.1µM	0
Cc1ccc(OCCSc2nnc(-c3cccs3)n2C)cc1	0	0	12.6µM	0	0
O=C(CSc1nc(-c2ccccc2)no1)N1CCCCC1	-	0	0	0	-
Cc1ccc2oc(-c3ccc(C)c(NC(=O)COc4ccc(Cl)cc4C)c3)nc2c1	0	-	-	-	-
SMILES	aSyn rescue	Abeta rescue	TDP-43 yeast inh	FUS yeast rescue	Mito fusion act
Cc1nc2c(Br)c(C)nn2c2c1CCC2	0	0	11µM	0	0
O=C(Cc1cnn(-c2ccccc2)c1)c1ccc(O)c(O)c1O	?	?	35.5µM	-	0
Cc1ccc(C(=O)Oc2cccc(NC(=O)c3ccccc3)c2)cc1C	0	?	0	-	10µM
COC(=O)c1ccc(-n2c(C)cc(C(=O)CCl)c2C)cc1	0	0	?	0	0
CCC1CCc2c(sc(N)c2C(N)=O)C1 (stereo not drawn)	0	0	0	-	-
COCCNC(=O)CSc1nc(-c2cc(OC)c(OC)c(OC)c2)[nH]c1-c1ccc(Cl)cc1	-	0	0	?	-
